High-throughput results as filed in PubChem BioAssay.
GLS inh: qHTS for Inhibitors of Glutaminase (GLS). Glutaminase kidney isoform, mitochondrial (Homo sapiens), O94925. GLS enzymatic activity, qHTS titration. Potency, µM (doses to about 45.5 µM), inactives show at the highest dose activity change, negative = inhibition, most hits filed as inhibitors. 410,000 compounds, 0.21% hits; further: on the % scale 0 is the no-effect control and ±100 the full control effect
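Compounds were pin-transferred onto hKGA, after which L-glutamine (1 mM solution) and a detection mix of glutamate oxidase, HRP and Amplex Red were added. Initial and 30 min RT fluorescence reads were collected.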
JMJD2A Tudor: qHTS Assay for Inhibitors of JMJD2A-Tudor Domain; Potency, µM (series often up to 114 µM), without a hit: at the top dose activity change, negative = inhibition, usual class: inhibitors; Lysine-specific demethylase 4A (Homo sapiens), O75164; AlphaScreen JMJD2A-Tudor / H3K4me3 peptide binding; 390,000 compounds, 4.4% hits; further: on the % scale 0 is the no-effect control and ±100 the full control effect; nearly all actives have a fitted effect of over 50% in size
HP1b chromo inh: HTS for Inhibitors of HP1-beta Chromodomain Interactions with Methylated Histone Tails | Chromobox protein homolog 1 (Homo sapiens), P83916 | AlphaScreen HP1-beta / biotin-H3K9me3 peptide binding | Potency, µM (doses to about 114 µM), for inactives: at the highest dose activity change, negative = inhibition, most hits filed as inhibitors | 390,000 compounds, 0.56% hits | AID 540317, 2011; further: nearly all actives have a fitted effect of over 70% in size
Target sequence (P83916 whole entry, looked up): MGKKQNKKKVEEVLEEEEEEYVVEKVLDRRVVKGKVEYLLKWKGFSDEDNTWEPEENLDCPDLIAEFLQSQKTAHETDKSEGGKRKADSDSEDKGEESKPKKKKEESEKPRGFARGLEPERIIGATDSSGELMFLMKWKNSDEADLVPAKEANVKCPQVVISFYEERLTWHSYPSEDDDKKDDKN
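HP1-beta protein (50 nM final) preincubated 30 min at room temperature with biotinylated H3(1-18)K9me3 peptide (50 nM) in PBS pH 7.4, 0.01% Tween-20, then compound added for 30 min. AlphaScreen streptavidin donor/nickel chelate acceptor beads (10 ug/mL final), 30 min dark, luminescence read.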
BAZ2B inh: qHTS Assay for Inhibitors of BAZ2B; AlphaScreen BAZ2B-H3K14Ac peptide displacement; Potency, µM (highest dose often 114 µM), for the others: top-dose activity change, negative = inhibition, hits mostly inhibitors; Bromodomain adjacent to zinc finger domain protein 2B (Homo sapiens), Q9UIF8; 360,000 compounds, 4.4% hits; further: on the % scale 0 is the no-effect control and ±100 the full control effect; nearly all actives have a fitted effect of over 60% in size
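AlphaScreen displacement: compounds (up to 110uM) incubated 30 min at room temperature with a preformed 50 nM BAZ2B/50 nM biotinylated H3K14Ac peptide complex in PBS pH 7.4 with Tween-20. Donor and acceptor beads at 10 ug/mL final added, 20 min light-protected before reading.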
G9a inh: qHTS Assay for Inhibitors of Histone Lysine Methyltransferase G9a; Potency, µM (titrated, usually from 102 µM), for inactives: at the highest dose activity, negative = inhibition, usual class: inhibitors; 350,000 compounds, 8.8% hits; G9a H3K9 monomethylation, AlphaScreen, 2 h; Histone-lysine N-methyltransferase EHMT2 (Homo sapiens), Q96KQ7; further: on the % scale 0 is the no-effect control and ±100 the full control effect; nearly all actives have a fitted effect of over 75% in size
Target sequence (Q96KQ7 913-1193 limits assumed): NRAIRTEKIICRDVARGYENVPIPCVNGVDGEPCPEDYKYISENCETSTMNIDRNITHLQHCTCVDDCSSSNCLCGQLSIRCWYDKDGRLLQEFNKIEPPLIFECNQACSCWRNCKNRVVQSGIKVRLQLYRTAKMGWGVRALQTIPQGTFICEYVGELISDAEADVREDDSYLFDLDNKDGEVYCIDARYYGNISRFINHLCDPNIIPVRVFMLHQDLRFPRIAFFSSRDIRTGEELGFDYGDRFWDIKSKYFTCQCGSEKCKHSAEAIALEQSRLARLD
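Step 1: enzyme (final 20 nM) with compound, 15 min RT. Step 2: substrate peptide 500 nM and SAM 20 uM, 2 h RT. Step 3: anti-H3K9me1 antibody and AlphaScreen beads, 10 min, then plate read.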
* hit, by the source's call; ? = inconclusive; . = no result given; [ ] = another dose, or the depositor's remark. Shown are actives, neighbours in structure and some others; about 10% of the full set was active somewhere. The call rests on the fitted dose curve; in most records, active means well fitted curve in the direction sought with a large enough effect; inconclusive means small, poorly fitted or top-dose-only effect, or another doubt; inactive means no such curve, though single readings can be large; an effect the other way counts as inactive or inconclusive. Potency means the concentration at half of the fitted maximal effect.

SMILES	GLS inh	JMJD2A Tudor	HP1b chromo inh	BAZ2B inh	G9a inh
Cc1ccc(CNC(=O)c2ccc(S(=O)(=O)N(C)C)cc2)n1C	11%	-21%	-14%	-13%	?
Cc1[nH]c2ccccc2c1CCN(Cc1cccnc1)C(=S)Nc1ccc(F)cc1	1%	?	-8%	.	?
O=C(C1CCCN(c2nnc(-n3cccc3)s2)C1)N1CCN(c2ccccc2)CC1 (configuration not stated)	-27%	?	-3%	?	50µM*
Cc1nc2c(C(=O)NCCc3ccccc3)c[nH]n2c(=O)c1Cl	3%	-31%	10%	-1%	50µM*
CCn1c(CN2CCN(c3cccc(C)c3C)CC2)n[nH]c1=S	0%	-13%	25%	-8%	7.9µM*
Cc1ccc(Cn2cc(S(=O)(=O)c3cccc(C)c3)c(=O)c3cc(F)c(N4CCOCC4)cc32)cc1	1%	-10%	31%	-2%	-3%[59 µM]
CSC1CCCCC1(O)CSc1nc2c(cc1C#N)CCCC2 (configuration not stated)	-3%	20µM*	?	3%	2.5µM*
NS(=O)(=O)c1ccc(CNC(=S)Nc2ccc(Cl)c(Cl)c2)cc1	7%	-17%	-1%	-12%	45µM*
CCCOc1ccc(C(=O)Nc2cc3c(cc2N2CCCCC2)n(C)c(=O)n3C)cc1	3%	-27%	-5%	-31%	-34%[59 µM]
O=C(c1ccc(CNS(=O)(=O)c2ccc(F)cc2)cc1)N1CCCCCC1	-1%	.	.	.	.
O=C1Nc2ccccc2C1Cc1ccccn1 (configuration not stated)	5%	89µM*	1%	?	?
CCc1ccccc1NC(=O)Cn1nc(N2CCN(c3ccccc3OC)CC2)ccc1=O	3%	-24%	16%	-23%	-7%[59 µM]
CN(C)S(=O)(=O)c1cccc(NC(=S)N2CCc3ccccc32)c1	16%	-26%	14%	.	-33%
Oc1c(Br)cc(/C=N/n2c(-c3ccccc3)n[nH]c2=S)c(O)c1Br	0%	4µM*	-16%	-27%	0.4µM*
Cc1ccc(C)c(N2N=C(C(=O)OCC(=O)N(C)c3ccccc3)CCC2=O)c1	5%	-18%	8%	-5%	11%
CCc1nc2c(OCCn3cccc3)cccn2c1N(C)C(=O)c1ccco1	0%	.	.	.	.
Cc1[nH]c(=O)c(Cc2ccccc2)c(O)c1C#N	13%	-13%	5%	.	.
COC(CNS(=O)(=O)c1ccc(S(=O)(=O)NC2CC2)cc1)OC	-9%	10%	8%	-6%	24%
Cc1ccccc1C(=O)OCc1cc(=O)n2nc(C3CC3)sc2n1	-11%	-16%	-9%	-2%	4%[59 µM]
Cc1ccc(-n2nc3ccc(N)cc3n2)cc1Cl	2%	4%	30%	?	45µM*
Cc1nc2cc(N=NC3=C(O)CCCC3=O)ccc2s1	6%	?	-17%	56µM*	?
CCOc1cc(N2CCOCC2)c(OCC)cc1NC(=O)CN1CCCC1	6%	?	4%	13µM*	3.2µM*
